Structures are written as SMILES. “And” between values parts separate entries of the source, which are not always exact repeats. Equal entries are not always repeated. A number with no mark means an inactive call. Records with an inconclusive call do not appear. The source made the active and inactive calls. Calls follow the shape of the dose curve; as a rule, active = well fitted curve in the direction sought with a large enough effect; inconclusive = small, poorly fitted or top-dose-only effect, or another doubt; inactive = no such curve, though single readings can be large; an effect the other way counts as inactive or inconclusive.

The target in experiment [1] is Cytochrome P450 3A4 (Homo sapiens) (UniProt P08684). Put plainly: qHTS Assay for Activators of Cytochrome P450 3A4 (AID 885). Also: nearly all actives have a fitted effect of over 65% in size. In short, it runs like this:
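Activators are scored by enhanced luminescence from CYP3A4 conversion of luciferin-PPXE (25uM, equal to KM) to luciferin, after 60 min at RT with an NADPH-regenerating system.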
On the technique in general: In qHTS, concentration-response curves come from the screen itself.

Experiment [2] has as its target Cytochrome P450 2D6 (Homo sapiens) (UniProt P10635). In words: qHTS Assay for Inhibitors and Substrates of Cytochrome P450 2D6 (AID 891). Also: nearly all actives have a fitted effect of over 60% in size. Also: potency is read from the fitted curve at half-maximal effect. In short, it runs like this:
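Luminescent read-out of luciferin formed by 5 nM human CYP2D6 demethylating 30 uM Luciferin-ME EGE (Km level) over 60 min at room temperature after NADPH regeneration addition. Data normalized to full inhibition by 1.43 uM quinidine.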

Cytochrome P450 3A4 (Homo sapiens), sequence (P08684 whole entry, looked up): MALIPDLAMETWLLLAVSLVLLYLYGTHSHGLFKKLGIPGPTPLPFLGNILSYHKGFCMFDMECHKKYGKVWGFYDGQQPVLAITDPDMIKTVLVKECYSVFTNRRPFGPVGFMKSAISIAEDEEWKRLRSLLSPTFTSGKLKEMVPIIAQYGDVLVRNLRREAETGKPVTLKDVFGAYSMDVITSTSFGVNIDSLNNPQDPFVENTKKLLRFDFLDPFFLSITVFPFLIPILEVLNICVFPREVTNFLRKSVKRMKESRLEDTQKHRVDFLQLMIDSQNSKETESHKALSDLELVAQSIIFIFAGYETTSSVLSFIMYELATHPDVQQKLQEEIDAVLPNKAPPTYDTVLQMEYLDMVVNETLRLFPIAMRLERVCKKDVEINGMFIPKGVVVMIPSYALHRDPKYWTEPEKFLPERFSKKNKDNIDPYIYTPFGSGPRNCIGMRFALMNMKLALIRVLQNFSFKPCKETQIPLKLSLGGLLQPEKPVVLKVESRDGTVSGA
Cytochrome P450 2D6 (Homo sapiens), sequence (P10635 whole entry, looked up): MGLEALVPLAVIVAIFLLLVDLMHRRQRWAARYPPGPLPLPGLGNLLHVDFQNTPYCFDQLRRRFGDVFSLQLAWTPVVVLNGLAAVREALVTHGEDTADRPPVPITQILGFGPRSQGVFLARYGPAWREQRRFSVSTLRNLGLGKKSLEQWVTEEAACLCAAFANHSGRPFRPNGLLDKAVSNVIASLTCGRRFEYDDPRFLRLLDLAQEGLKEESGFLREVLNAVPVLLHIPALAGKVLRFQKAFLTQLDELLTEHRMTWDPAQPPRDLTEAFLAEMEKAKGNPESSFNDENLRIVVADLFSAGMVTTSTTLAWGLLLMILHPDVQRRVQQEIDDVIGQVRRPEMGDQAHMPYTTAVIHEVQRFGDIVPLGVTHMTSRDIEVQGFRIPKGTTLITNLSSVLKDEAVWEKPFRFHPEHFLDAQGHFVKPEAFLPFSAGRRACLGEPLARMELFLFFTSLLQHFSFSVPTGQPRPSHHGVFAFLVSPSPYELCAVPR

Take `CO[C@H]1COC(=O)C/C=C\[C@H](C)[C@H](OC)COC(=O)[C@@H](C)COC(=O)C/C=C\[C@@H]1C`: the activity change, positive = activation in experiment [1] was -30.8% [at 11.4 µM] and -38.4% [at 11.4 µM]. As to `FC(F)(F)c1ccc(CN2C[C@@H]3C(c4ccc(C(F)(F)F)cc4)C4(c5cccnc5)CC3(C4)[C@H]2c2ccccc2)cc1` (some centres not stated), in experiment [1], the Potency entry is “inactive”. `COC(=O)[C@@H]1CC[C@H](C)[C@@H](c2ccc(C)cc2)N1C(=O)c1ccc(/C=N\O[C@@H](C)CN2CCCCc3nc(C)c(C)cc32)cc1`: in experiment [1], the activity change, positive = activation was -36.1% [at 11.4 µM].

In the case of `CC(C)[C@@H](OCc1ccccc1)[C@H](C)/C=N\O[C@@H](C)c1cn([C@H](CO)Cc2ccccc2)nn1`, the activity change, positive = activation in experiment [1] was -36% [at 11.4 µM] and -44.1% [at 11.4 µM]. Same read-out and setting: as for `COc1ccc(COC(=O)N/N=C2/C[C@@H](O)[C@@H](O)[C@@H]3[C@@H]4C(=O)N(C(C)(C)C)C(=O)[C@H]4CC[C@H]23)cc1`, the figure is -30.7% [at 11.4 µM]; as for `CC(C)=CCC/C(C)=C/CO/N=C1/C[C@@H](O)[C@@H](O)[C@@H]2[C@H]3C(=O)N(c4ccc(F)cc4F)C(=O)[C@@H]3CC[C@@H]12`, -30.2% [at 11.4 µM].

Regarding `CC1(C)CC(=O)c2c(oc3cc(O)c(O)cc23)C1`, in experiment [1], the Potency result is “inactive”. For the compound `COc1ccc(O[C@H]2C=C[C@@H](c3ccccc3)O[C@@H]2CON=C(C)C)cc1`, in experiment [1], the activity change, positive = activation was -40.2% [at 11.4 µM].

As to `O=C1[C@H]2[C@H]3[C@H](O)[C@H](O)C/C(=N/OC[C@@H](O)COCc4ccco4)[C@@H]3CC[C@@H]2C(=O)N1c1cccc(Oc2ccccc2)c1`, the activity change, positive = activation in experiment [1] was -40.2% [at 11.4 µM]. Consider `COC(=O)N1C2(C=CC1(C)C(=O)NCc1ccc(N(C)C)cc1)CCCCC2` (configuration not stated), for which the Potency entry in experiment [1] was “inactive”. For the compound `COC(=O)[C@@H]1C[C@@H]2CC[C@@H](O)C[C@@H]2N1Cc1ccc(N2CCN(C)CC2)cc1`, the Potency entry in experiment [1] was “inactive”.

Take `C#CCCCO/N=C1/C[C@@H](O)[C@@H](O)[C@@H]2[C@@H]3C(=O)N(C[C@@H]4CCCO4)C(=O)[C@H]3CC[C@H]12`: the activity change, positive = activation in experiment [1] is -43.2% [at 11.4 µM].

`CC(=O)OC[C@@H]1O[C@H](C/C=N\O[C@@H](C)c2cn([C@H](CO)Cc3ccccc3)nn2)C=C[C@@H]1OC(C)=O`: the activity change, positive = activation in experiment [1] was -51.6% [at 11.4 µM] and -34% [at 11.4 µM]. On to `COC(=O)c1ccc(C23CC4(C2)[C@H](CN(Cc2cccnc2)[C@@H]4c2ccccc2)C3c2ccc(C(F)(F)F)cc2)cc1` (some centres not stated), for which, in experiment [1], the Potency entry was “inactive”. With `CO[C@@H]1COC(=O)C/C=C\[C@@H](C)[C@@H]2C=C[C@H](O)[C@@H](COC(=O)CCC[C@H]1C)O2`, the activity change, positive = activation in experiment [1] was -44.8% [at 11.4 µM]. For the compound `CCC1=C2CC[C@H]3C(=O)N(CC(=O)OC)C(=O)[C@H]3[C@H]2[C@@]2(C)C(=O)N(CC3CC3)C(=O)N2C1=O`, the Potency entry in experiment [1] is “inactive”. Still for that read-out and setting: to `CN1C[C@@H]2C(c3ccccc3)C3(c4ccccc4)CC2(C3)[C@H]1c1ccccc1` (some centres not stated) belongs “inactive”. Take `CC(C)=NO[C@@H](C)c1cc(-c2c(C)cc(C)cc2C)no1`: the activity change, positive = activation in experiment [1] is -45% [at 11.4 µM]. The same measure, in the same setting: to `CO[C@H]1COC(=O)[C@H](Cc2ccccc2)NC(=O)C/C=C\[C@@H](C)[C@H](OC)COC(=O)C/C=C\[C@@H]1C` belongs -59.6% [at 11.4 µM]. Take `CO/N=C1/c2cc(OC)ccc2O[C@@H](c2cccc(OC)c2)[C@H]1O`: the activity change, positive = activation in experiment [1] was -52.8% [at 11.4 µM]. For the compound `CCC1=C2CC[C@H]3C(=O)N(CC)C(=O)[C@H]3[C@H]2[C@@]2(Cc3ccccc3)C(=O)N(CCOC)C(=O)N2C1=O`, the Potency entry in experiment [1] was “inactive”.

With `CC(=O)OC[C@@H]1O[C@H](CCO/N=C(\C)CCN2CCCc3nc(C)c(C)cc32)C=C[C@@H]1OC(C)=O`, the activity change, positive = activation in experiment [1] is -42.6% [at 11.4 µM]. With `COC(=O)c1cccc(C23CC4(C2)[C@H](CN(Cc2cccnc2)[C@@H]4c2ccccc2)C3c2ccc(C(F)(F)F)cc2)c1` (some centres not stated), the Potency result in experiment [1] was “inactive”. On to `CO[C@@H]1/C=C\CC(=O)N[C@@H](C)C(=O)OC[C@H](NS(=O)(=O)c2ccc(C)cc2)[C@H](C)/C=C\CC(=O)OC[C@H]1C`, for which the activity change, positive = activation in experiment [1] was -37.9% [at 11.4 µM]. The same measure, in the same setting: as for `CO[C@H]1COC(=O)[C@@H](Cc2ccccc2)NC(=O)[C@@H](C)COC(=O)C/C=C\[C@@H]1C`, the figure is -36.9% [at 11.4 µM]. Regarding `COC(=O)c1cccc(C23CC4(C2)[C@H](CN(C)[C@@H]4c2ccccc2)C3c2ccc(Cl)nc2)c1` (some centres not stated), the Potency entry in experiment [1] was “inactive”.

Take `COC(=O)[C@@H]1C[C@@H]2CC[C@@H](O)C[C@@H]2N1Cc1ccc(Cl)cc1`: the Potency entry in experiment [1] was “inactive”.

`CC[C@@H](c1ccccc1)n1c(=O)n2n(c1=O)[C@H]1[C@H](O)[C@H]3O[C@@H]3/C(=N/OCc3ccccc3)[C@@H]1CC2`: the activity change, positive = activation in experiment [1] is -33.4% [at 11.4 µM]. On to `O=C1CCCC=C1[C@@H](O)COCc1ccccc1`, for which the activity change, positive = activation in experiment [1] is -31.3% [at 11.4 µM]. Same read-out and setting: to `CC(=O)O[C@H]1C2=CO[C@H](C)[C@H]3[C@H]4C5=C([C@H](O)[C@H]6O[C@@H]6C5=O)[C@H](O[C@H]4C)[C@@]23C(=O)[C@H]2O[C@@H]21` belongs -42.7% [at 11.4 µM]. With `CCOC(=O)CCN1C(=O)[C@H]2[C@@H]3[C@H](O)[C@H](O)CC(=O)[C@H]3CC[C@H]2C1=O`, in experiment [2], the Potency result is “inactive”. Still for that read-out and setting: to `COC(=O)C/C=C\[C@@H](C)[C@@H](/C=N\O[C@@H](C)CN1CCCc2nc(C)c(C)cc21)NS(=O)(=O)c1ccc(C)cc1` belongs 3.16 µM (active).

For the origin of these results see PubChem BioAssay (NCATS).
